Among the data in PubChem BioAssay (NCI) are growth values, retold here.

The panel holds about 83,000 compounds, 20% with a hit somewhere; the sample as a whole holds those more often.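 Single-concentration screen, 48 h exposure, 96-well plates. Endpoint: percent growth. Below 10 = active.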 Unmarked numbers belong to inactive results. Activity calls are given as the source filed them.

Holding throughout (assay): NCI-60 one-dose screen, 48 h (100 = growth as untreated, 0 = no growth, -100 = all killed)
One assay deals with SR leukemia. Particulars: 10 µM.
The test system of a further assay is RPMI-8226 leukemia. Particulars: 10 µM.
The subject of a further assay is OVCAR-8 ovarian. Particulars: 10 µM.
The next assay concerns OVCAR-4 ovarian. The settings on record: 10 µM.
In another assay the test system is SK-OV-3 ovarian. The settings on record: 10 µM.
In another assay the test system is IGROV1 ovarian. The settings on record: 10 µM.
In the next assay the test system is OVCAR-3 ovarian. Particulars: 10 µM.
The test system of a further assay is HS 578T breast. The settings on record: 10 µM.
The next assay concerns NCI/ADR-RES ovarian. The settings on record: 10 µM.
Another assay relates to T-47D breast. The settings on record: 10 µM.
Another assay has as its system BT-549 breast. The settings on record: 10 µM.
A further assay deals with MDA-MB-435 melanoma. The settings on record: 10 µM.
For a further assay, the system named is SW-620 colon. The settings on record: 10 µM.
The next assay deals with MCF7 breast. Particulars: 10 µM unless noted.
The next assay relates to HCT-116 colon. The settings on record: 10 µM.
A further assay has as its system HCC-2998 colon. Particulars: 10 µM.
The subject of a further assay is KM12 colon. Particulars: 10 µM.
Another assay concerns OVCAR-5 ovarian. Particulars: 10 µM.

Turning to `O=C(CCl)Nc1ccc2c(c1)C(=O)c1ccc(NC(=O)CCl)cc1C2=O`, the growth was -27.1% (active) with SR leukemia; -40.3% (active) in the assay with RPMI-8226 leukemia; -23% (active) in the assay on OVCAR-8 ovarian; -43% (active) with OVCAR-4 ovarian; -9.68% (active) with SK-OV-3 ovarian; -62.1% (active) in the assay on IGROV1 ovarian. The growth in the assay on OVCAR-3 ovarian was -93.2% (active); with HS 578T breast, 6.19% (active); with NCI/ADR-RES ovarian, -53.8% (active); in the assay with T-47D breast, -48.7% (active); in the assay with BT-549 breast, -91% (active); in the assay with MDA-MB-435 melanoma it was -71.6% (active). Moreover, the growth was -61.7% (active) in the assay on SW-620 colon; -60.7% (active) in the assay with MCF7 breast; -79.8% (active) in the assay on HCT-116 colon; -77.8% (active) in the assay on HCC-2998 colon; -72.2% (active) in the assay on KM12 colon.

As for `Cc1ccc(C(=O)NC2c3ccccc3Oc3ccccc32)cc1`, the growth in the assay with SR leukemia was 26.6%; in the assay with OVCAR-8 ovarian it was 48.6%; in the assay with OVCAR-5 ovarian, 80.6%; in the assay with OVCAR-4 ovarian, 64.7%; in the assay on SK-OV-3 ovarian, 48.3%; with IGROV1 ovarian it was 50.8%. In addition, the growth in the assay on OVCAR-3 ovarian was 31.6%; with HS 578T breast, 46.5%; in the assay on NCI/ADR-RES ovarian it was 55%; in the assay on T-47D breast, 60.5%; in the assay with BT-549 breast, 62.6%; with MDA-MB-435 melanoma it was 6.21% (active). Also, the growth in the assay on SW-620 colon was 38.9%; in the assay on MCF7 breast it was 21.7%; with HCT-116 colon it was 30.3%; in the assay with HCC-2998 colon it was 75.6%; with KM12 colon, 51.3%.

Turning to `CCO/C=C1\SC(=S)N(c2cccc(C)c2)C1=O`, the growth with SR leukemia was 87.9%; in the assay with OVCAR-8 ovarian, 101%; in the assay on OVCAR-5 ovarian it was 106%; in the assay on OVCAR-4 ovarian, 100%; with SK-OV-3 ovarian, 88.7%; in the assay on IGROV1 ovarian, 107%. Also, the growth in the assay with OVCAR-3 ovarian was 104%; in the assay with HS 578T breast, 103%; with NCI/ADR-RES ovarian it was 109%; in the assay on T-47D breast it was 93.2%; in the assay with BT-549 breast it was 114%; in the assay on MDA-MB-435 melanoma it was 103%. The growth in the assay with SW-620 colon is 103%; in the assay with MCF7 breast it was 90.5%; with HCT-116 colon, 109%; in the assay with HCC-2998 colon, 106%; in the assay with KM12 colon, 103%.

`O=C1c2ccccc2C(=O)c2c1ccc(C(=O)O)c2[N+](=O)[O-]`: the growth is 76.1% in the assay on SR leukemia; 100% with OVCAR-8 ovarian; 102% in the assay on OVCAR-5 ovarian; 96% in the assay on OVCAR-4 ovarian; 108% with SK-OV-3 ovarian; 105% in the assay with IGROV1 ovarian. The growth is 115% in the assay with OVCAR-3 ovarian; 82.5% in the assay on HS 578T breast; 103% with NCI/ADR-RES ovarian; 105% in the assay with T-47D breast; 95.5% with BT-549 breast; 118% in the assay with MDA-MB-435 melanoma. Moreover, the growth in the assay with SW-620 colon was 102%; in the assay on MCF7 breast, 89.9%; in the assay with HCT-116 colon, 104%; in the assay with HCC-2998 colon, 106%; in the assay with KM12 colon, 101%.

`Cc1cc(=O)[nH]c(NN=C2CCCC2)n1`: the growth is 103% with SR leukemia; 112% in the assay with OVCAR-8 ovarian; 99.4% in the assay on OVCAR-5 ovarian; 114% with OVCAR-4 ovarian; 103% in the assay with SK-OV-3 ovarian; 107% with IGROV1 ovarian. The growth was 110% in the assay on OVCAR-3 ovarian; 121% in the assay on HS 578T breast; 121% in the assay with NCI/ADR-RES ovarian; 103% in the assay with T-47D breast; 122% with BT-549 breast; 110% with MDA-MB-435 melanoma. The growth is 111% with SW-620 colon, 104% with MCF7 breast, 107% in the assay with HCT-116 colon and 110% in the assay on KM12 colon.

For `O=C1c2ccccc2C(=O)N1OCc1ccccc1`, the growth in the assay with SR leukemia was 93.4%; in the assay with OVCAR-8 ovarian, 105%; in the assay with OVCAR-5 ovarian it was 97.2%; with OVCAR-4 ovarian, 105%; in the assay with SK-OV-3 ovarian it was 99.2%; with IGROV1 ovarian, 94.4%. In addition, the growth was 105% in the assay with OVCAR-3 ovarian; 113% in the assay with HS 578T breast; 116% in the assay on NCI/ADR-RES ovarian; 92.1% with T-47D breast; 110% with MDA-MB-435 melanoma; 107% in the assay on SW-620 colon. In addition, the results for the growth with MCF7 breast and in the assay on HCT-116 colon were 99.5% and 99.8%, respectively.

For the compound `Cc1cc2ccccc2c(O)c1C#N`, the growth with SR leukemia was 108%; in the assay on OVCAR-8 ovarian, 99.7%; in the assay with OVCAR-5 ovarian, 103%; in the assay with OVCAR-4 ovarian it was 114%; in the assay on SK-OV-3 ovarian, 89.4%; with IGROV1 ovarian, 114%. Moreover, the growth in the assay on OVCAR-3 ovarian was 108%; with HS 578T breast it was 108%; in the assay with NCI/ADR-RES ovarian it was 96%; with T-47D breast, 88.8%; in the assay with BT-549 breast it was 97.6%; with MDA-MB-435 melanoma, 108%. Also, the growth with SW-620 colon was 104%; in the assay on MCF7 breast it was 99.3%; in the assay on HCT-116 colon it was 105%; with KM12 colon, 105%.

On to `S=C1CCCCCN1`, for which the growth with SR leukemia was 102%; in the assay with OVCAR-8 ovarian it was 104%; in the assay with OVCAR-5 ovarian it was 103%; in the assay on OVCAR-4 ovarian, 111%; in the assay with SK-OV-3 ovarian, 119%; in the assay with IGROV1 ovarian, 110%. For the same compound, the growth in the assay on OVCAR-3 ovarian is 115%; in the assay with HS 578T breast, 105%; with NCI/ADR-RES ovarian, 104%; with T-47D breast it was 100%; with MDA-MB-435 melanoma, 104%; in the assay on SW-620 colon, 107%. In addition, the growth was 99.4% in the assay with MCF7 breast, 102% in the assay on HCT-116 colon, 112% in the assay with HCC-2998 colon and 105% in the assay with KM12 colon.

On to `O=P(O)(O)OCC(O)CO` (stereo unspecified), for which the growth with SR leukemia is 99.6%; with OVCAR-8 ovarian, 109%; in the assay with OVCAR-5 ovarian it was 101%; in the assay on OVCAR-4 ovarian, 88.3%; in the assay on SK-OV-3 ovarian, 106%; with OVCAR-3 ovarian, 112%. The growth with HS 578T breast was 106%; in the assay on NCI/ADR-RES ovarian, 106%; with T-47D breast, 100%; in the assay on BT-549 breast, 102%; in the assay on MDA-MB-435 melanoma it was 109%; in the assay with SW-620 colon, 107%. For the same compound, the growth in the assay on MCF7 breast is 95.6%; in the assay on HCT-116 colon, 102%; in the assay with HCC-2998 colon it was 107%; in the assay on KM12 colon, 105%.
